Assay [1] is described as follows: Nuclear factor erythroid 2-related factor 2/antioxidant responsive element (Nrf2/ARE) small molecule agonists: luciferase reporter gene qHTS assay in human keratinocytes (AID 1919969). Also: nearly all actives have a fitted effect of over 35% in size. Also: potency is read from the fitted curve at half-maximal effect.
Assay [2] has as its target Gonadotropin-releasing hormone receptor (Homo sapiens) (UniProt P30968). Nature of the assay: Human gonadotropin-releasing hormone receptor (GnRHR) small molecule agonists, calcium flux assay in GnRHR-HEK293 cells (AID 1920063). Also: nearly all actives have a fitted effect of over 35% in size. Also: potency is read from the fitted curve at half-maximal effect. A digest of the protocol:
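Compounds dissolved in DMSO are pin-transferred onto dye-loaded GnRHR-HEK293 cells, which were seeded 18 h before at 37 C/5% CO2. Calcium signal is read as fluorescence intensity at 1 s intervals for 3 min.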

In assay [3] the target is KiSS-1 receptor (Homo sapiens) (UniProt Q969F8). Nature of the assay: Human kisspeptin (KISS1R) small molecule agonists, calcium flux assay in KISS1R-HEK293 cells (AID 1920064; active = well fitted activation curve with a large enough effect in the repeat runs; also: potency is read from the fitted curve at half-maximal effect). A digest of the protocol: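 Cell line: HEK293, stable human KISS1R. Dye loading 1 h at 37 C after 18 h culture. Read: kinetic fluorescence, 480/540 nm, 3 min at 1 s intervals.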
Chain of KiSS-1 receptor (Homo sapiens) (Q969F8 whole entry, looked up): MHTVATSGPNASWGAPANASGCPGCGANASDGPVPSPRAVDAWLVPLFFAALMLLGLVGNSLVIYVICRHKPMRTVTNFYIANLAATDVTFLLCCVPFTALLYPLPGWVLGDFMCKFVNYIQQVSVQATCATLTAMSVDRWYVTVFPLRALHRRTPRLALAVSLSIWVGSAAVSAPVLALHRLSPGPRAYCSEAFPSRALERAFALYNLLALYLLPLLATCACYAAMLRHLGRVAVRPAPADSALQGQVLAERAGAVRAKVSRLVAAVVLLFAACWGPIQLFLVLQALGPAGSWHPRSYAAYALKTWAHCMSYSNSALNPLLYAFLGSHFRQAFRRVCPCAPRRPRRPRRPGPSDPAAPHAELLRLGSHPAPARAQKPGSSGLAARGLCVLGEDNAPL
Assay [4] can be described thus: G protein-coupled receptor (GPCR) small molecule agonists, calcium flux assay: HEK293 wild type cell line counter screen (AID 1920065). Also: potency is read from the fitted curve at half-maximal effect. A digest of the protocol:
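Tox21 10K compounds, 15 concentrations each in triplicate, pin-transferred in DMSO onto dye-loaded cells; kinetic read at 480/540 nm for 3 min, 1 s intervals.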

The nature of assay [5]: p53 small molecule agonists, cell-based qHTS assay with human liver microsomes (AID 1963577).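 Also: p53 response element beta-lactamase reporter cells with liver microsomes plus NADPH.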 A digest of the protocol:
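Metabolically competent format: test substances, human liver microsomes and NADPH (both 0.5 mg/mL final) incubated with p53RE-bla cells 16 h at 37 C. Beta-lactamase reporter signal then quantified by fluorescence.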

Assay [6] in a line: p53 small molecule agonists, cell-based qHTS assay with rat liver microsomes (AID 1963578). A digest of the protocol:
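Each plate received p53RE-bla cells, then compound, then rat liver microsomes and NADPH (both 0.5 mg/mL final). Plates were held 16 h at 37 C, and beta-lactamase activity was detected with LiveBLAzer over 2 h.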

The nature of assay [7]: p53 small molecule agonists, cell-based qHTS assay with human liver microsomes: qHTS cell viability counter screen (AID 1963579). Also: nearly all actives have a fitted effect of over 45% in size. The gist of the method: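 Tox21 library compounds, delivered from DMSO stocks, were tested on p53RE-bla cells together with 0.5 mg/mL human liver microsomes and 0.5 mg/mL NADPH (final) over 16 h at 37 C; CellTiter-Glo luminescence served as the cytotoxicity measure.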

Assay [8] can be described thus: p53 small molecule agonists, cell-based qHTS assay: qHTS cell viability counter screen (AID 1963581). Also: nearly all actives have a fitted effect of over 45% in size. Also: potency is read from the fitted curve at half-maximal effect. The gist of the method:
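ATP content measured by luminescence in HCT-116 p53RE-bla cells treated 16 h at 37 C, same wells as the reporter screen.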

A short description of assay [9]: p53 small molecule agonists, cell-based qHTS assay (AID 1963582; active = well fitted activation curve with a large enough effect in the signal ratio in the repeat runs, not every such curve was filed as active; the % refers to the signal ratio). The gist of the method:
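16 h compound exposure (37 C) of p53 response element–bla cells, preceded by 5 h recovery at 37 C/5% CO2; read-out via LiveBLAzer B/G FRET substrate, 2 h RT, fluorescence intensity.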

Assay [10] concerns the target 5-hydroxytryptamine receptor 2A (Homo sapiens) (UniProt P28223). As to the kind of experiment: 5-hydroxytryptamine receptor 2A (HTR2A) small molecule antagonists, cell-based qHTS assay (AID 1963586). Also: nearly all actives have a fitted effect of over 45% in size. Also: potency is read from the fitted curve at half-maximal effect. The gist of the method: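 CHO cells stably expressing human HTR2A were plated for 18 h at 37 C, then loaded with calcium dye for 1 h. Compounds were preincubated 5 min at room temperature before DOI (4 nM solution) was added. Kinetic fluorescence was read for 3 min.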

For assay [11] the target is unchanged. As to the kind of experiment: 5-hydroxytryptamine receptor 2A (HTR2A) small molecule agonists, cell-based qHTS assay (AID 1963587). Also: nearly all actives have a fitted effect of over 30% in size. Also: potency is read from the fitted curve at half-maximal effect. A digest of the protocol:
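Kinetic calcium-flux fluorescence (2 min, 1 sec intervals) after compound addition in agonist mode. HTR2A-CHO cells were cultured 18 h, then dye-loaded 1 h at 37 C.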

Assay [12] deals with Muscarinic acetylcholine receptor M1 (Homo sapiens) (UniProt P11229). Nature of the assay: Cholinergic receptor muscarinic 1 (CHRM1) small molecule antagonists, cell-based qHTS assay (AID 1963588). Also: nearly all actives have a fitted effect of over 40% in size. Also: potency is read from the fitted curve at half-maximal effect. The gist of the method:
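Compounds were tested at 15 concentrations in three independent runs. Dye-loaded CHRM1-CHO cells were exposed 5 min at room temperature before stimulation by acetylcholine added at 50nM. Intracellular calcium was read kinetically on FDSS for 3 min.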

The target is the same in assay [13]. As to the kind of experiment: Cholinergic receptor muscarinic 1 (CHRM1) small molecule agonists, cell-based qHTS assay (AID 1963589). Also: nearly all actives have a fitted effect of over 35% in size. Also: potency is read from the fitted curve at half-maximal effect. A digest of the protocol: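 Homogeneous fluorescence calcium flux, agonist mode. Human M1-expressing CHO cells; compound dosed at 15 concentrations, three independent runs; signal sampled every 1 sec.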
Assay [14] concerns the target Beta-2 adrenergic receptor (Homo sapiens) (UniProt P07550). Nature of the assay: Adrenergic beta2 receptor (ADRB2) small molecule antagonists, cell-based qHTS assay (AID 1963592). Also: series mostly up to about 92 µM; nearly all actives have a fitted effect of over 50% in size. A digest of the protocol: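 Assay format: CHO-ADRB2 cells, 18-20hr seeding at 37C/5% CO2, then compound plus 1nM isoproterenol agonist mix for 0.5hr RT. Homogeneous time-resolved fluorescence cAMP detection after 1hr, expressed as 665/615 nm ratio.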

For assay [15] the target is unchanged. As to the kind of experiment: Adrenergic beta2 receptor (ADRB2) small molecule agonists, cell-based qHTS assay (AID 1963593).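 Also: CHO cells stably overexpressing human ADRB2.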 A digest of the protocol:
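CHO cells stably over-expressing ADRB2 were plated overnight at 37C, then dosed with compounds plus a stimulation mix containing 100uM IBMX and 25uM Ro-20-1724 for 0.5hr at room temperature. cAMP was measured by HTRF competition, 1hr.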

Assay [16] can be described thus: cAMP Responsive Elements (CRE) small molecule agonists, cell-based qHTS assay (AID 1963590). The gist of the method: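 HEK 293T cells stably bearing CRE-bla were plated at 2,000 cells per well and rested 18 h. Compounds, positive controls or DMSO were added for 3 h at 37 C. LiveBLAzer B/G substrate was then loaded for 2 h at room temperature.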
The nature of assay [17]: cAMP Responsive Elements (CRE) small molecule antagonists, cell-based qHTS assay (AID 1963591; active = well fitted inhibition curve with a large enough effect in the signal ratio in the repeat runs, not every such curve was filed as active; the % refers to the signal ratio). A digest of the protocol: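 First, CRE-bla HEK293T cells settled 18 h at 37 C. Next, compound and 0.25 uM final NKH477 were applied for 3 h. Last, LiveBLAzer B/G substrate was loaded for 2 h at room temperature.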
Assay [18] concerns the target D(2) dopamine receptor (Homo sapiens) (UniProt P14416). Nature of the assay: Dopamine D2 receptor (DRD2) small molecule antagonists, cell-based qHTS assay (AID 1963595; active = well fitted inhibition curve with a large enough effect in the signal ratio in the repeat runs, with a control signal flat; the % refers to the signal ratio). The gist of the method:
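Human DRD2 antagonist qHTS measuring cAMP by HTRF. The cells are exposed to compound for 10 min, then to NKH477 (200 nM) and quinpirole (12 nM) for 30 min at RT, with Ro20-1724 (0.1 mM) present throughout.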

Assay [19] is described as follows: p53 small molecule agonists, cell-based qHTS assay with rat liver microsomes: qHTS cell viability counter screen (AID 1963580). Also: nearly all actives have a fitted effect of over 45% in size. The gist of the method: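 Cytotoxicity counter screen: intracellular ATP read by CellTiter-Glo luminescence in the p53 reporter wells. HCT-116 p53RE-bla cells were treated for 16 h at 37 C alongside rat liver microsomes and NADPH, each 0.5 mg/mL final.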

The target of assay [20] is D(2) dopamine receptor (Homo sapiens) (UniProt P14416). As to the kind of experiment: Dopamine D2 receptor (DRD2) small molecule agonists, cell-based qHTS assay (AID 1963594). Also: nearly all actives have a fitted effect of over 35% in size. A digest of the protocol: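 cAMP accumulation in DRD2-HEK293 cells measured by HTRF after 1 h detection; compounds added 10 min before NKH477 (200nM […]) forskolin-analogue stimulation, 30 min at room temperature, with Ro20-1724 present at 0.1 mM final.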
Chain of D(2) dopamine receptor (Homo sapiens) (P14416 whole entry, looked up): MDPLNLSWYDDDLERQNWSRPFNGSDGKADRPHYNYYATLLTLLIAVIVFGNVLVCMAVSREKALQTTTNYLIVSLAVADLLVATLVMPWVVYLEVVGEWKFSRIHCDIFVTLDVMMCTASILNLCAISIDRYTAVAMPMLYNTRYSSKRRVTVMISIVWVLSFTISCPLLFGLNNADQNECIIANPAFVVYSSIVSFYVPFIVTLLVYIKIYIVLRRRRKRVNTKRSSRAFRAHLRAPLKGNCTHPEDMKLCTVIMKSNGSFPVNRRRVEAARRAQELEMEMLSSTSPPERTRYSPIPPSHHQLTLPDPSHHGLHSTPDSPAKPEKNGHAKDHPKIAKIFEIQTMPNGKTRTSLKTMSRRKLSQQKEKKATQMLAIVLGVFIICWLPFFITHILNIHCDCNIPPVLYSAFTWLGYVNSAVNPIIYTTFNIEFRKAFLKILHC

Molecules are shown by their SMILES. “And” between values parts separate entries of the source, which are not always exact repeats. Equal entries are not always repeated. Values without a mark were called inactive. Inconclusive results are not listed. The source made the active and inactive calls. Unless noted, calls follow the shape of the full dose curve.
% is scaled to controls: 0 for no effect and ±100 for the full control effect.

Chain of Beta-2 adrenergic receptor (Homo sapiens) (P07550 whole entry, looked up): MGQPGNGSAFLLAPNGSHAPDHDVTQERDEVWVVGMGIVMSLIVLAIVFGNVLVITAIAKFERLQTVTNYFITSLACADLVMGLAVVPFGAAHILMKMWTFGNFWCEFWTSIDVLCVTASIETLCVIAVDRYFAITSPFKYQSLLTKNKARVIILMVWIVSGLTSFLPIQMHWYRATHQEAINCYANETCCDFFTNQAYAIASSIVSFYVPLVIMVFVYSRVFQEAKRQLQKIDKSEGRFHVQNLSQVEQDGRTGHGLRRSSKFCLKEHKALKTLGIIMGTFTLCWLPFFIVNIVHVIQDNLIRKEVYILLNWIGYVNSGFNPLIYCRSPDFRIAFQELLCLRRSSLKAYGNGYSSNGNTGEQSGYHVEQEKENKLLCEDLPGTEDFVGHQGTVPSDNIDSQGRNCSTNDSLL
Chain of 5-hydroxytryptamine receptor 2A (Homo sapiens) (P28223 whole entry, looked up): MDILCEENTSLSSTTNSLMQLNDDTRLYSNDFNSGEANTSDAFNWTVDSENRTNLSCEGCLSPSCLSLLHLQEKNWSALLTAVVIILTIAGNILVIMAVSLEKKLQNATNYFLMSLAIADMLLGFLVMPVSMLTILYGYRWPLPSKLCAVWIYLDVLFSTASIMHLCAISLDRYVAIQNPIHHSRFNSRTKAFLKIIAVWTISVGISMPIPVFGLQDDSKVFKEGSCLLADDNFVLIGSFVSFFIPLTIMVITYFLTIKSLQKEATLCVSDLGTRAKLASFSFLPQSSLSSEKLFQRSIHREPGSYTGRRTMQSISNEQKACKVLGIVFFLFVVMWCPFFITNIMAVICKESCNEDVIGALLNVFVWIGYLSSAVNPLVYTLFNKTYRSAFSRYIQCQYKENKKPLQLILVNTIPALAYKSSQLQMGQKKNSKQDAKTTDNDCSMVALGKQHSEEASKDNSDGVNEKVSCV
Chain of Muscarinic acetylcholine receptor M1 (Homo sapiens) (P11229 whole entry, looked up): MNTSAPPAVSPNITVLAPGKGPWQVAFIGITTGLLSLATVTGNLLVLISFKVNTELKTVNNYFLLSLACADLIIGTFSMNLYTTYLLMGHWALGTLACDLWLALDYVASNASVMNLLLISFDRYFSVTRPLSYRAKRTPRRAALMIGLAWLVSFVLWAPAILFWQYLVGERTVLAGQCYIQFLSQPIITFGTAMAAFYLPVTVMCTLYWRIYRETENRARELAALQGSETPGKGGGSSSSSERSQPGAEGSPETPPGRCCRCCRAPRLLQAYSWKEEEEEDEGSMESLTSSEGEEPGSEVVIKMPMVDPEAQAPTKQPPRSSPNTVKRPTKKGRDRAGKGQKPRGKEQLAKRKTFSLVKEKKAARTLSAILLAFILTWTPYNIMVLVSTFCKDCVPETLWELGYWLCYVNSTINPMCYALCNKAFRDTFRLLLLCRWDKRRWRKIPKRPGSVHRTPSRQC
Chain of Gonadotropin-releasing hormone receptor (Homo sapiens) (P30968 whole entry, looked up): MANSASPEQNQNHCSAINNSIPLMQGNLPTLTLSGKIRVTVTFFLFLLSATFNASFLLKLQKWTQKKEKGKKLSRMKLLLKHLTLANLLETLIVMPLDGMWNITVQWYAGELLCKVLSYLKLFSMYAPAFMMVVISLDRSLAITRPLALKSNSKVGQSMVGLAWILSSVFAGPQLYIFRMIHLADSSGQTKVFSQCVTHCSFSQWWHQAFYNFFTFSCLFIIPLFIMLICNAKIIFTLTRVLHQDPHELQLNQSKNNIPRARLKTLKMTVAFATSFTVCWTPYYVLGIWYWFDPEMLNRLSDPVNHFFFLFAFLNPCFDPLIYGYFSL

As to `Cc1cc2nc3c(=O)[nH]c(=O)nc-3n(C[C@H](O)[C@H](O)[C@H](O)CO)c2cc1C`, the Potency entry in assay [1], in assay [7], in assay [8], in [9], in assay [10] and in [12] was “inactive” each time. The Potency in [2] is 17.2 µM (active) and 11.4 µM (active) and 8.27 µM (active); in [3], 24.3 µM (active) and 22.8 µM (active); in assay [4] it was 38.5 µM (active) and 32.2 µM (active) and 9.28 µM (active); in assay [11] it was 6.1 µM (active) and 16.1 µM (active) and 11.7 µM (active); in assay [13], 24.3 µM (active) and 20.3 µM (active) and 11.7 µM (active). Moreover, the activation was -6.49% [at 13.5 µM] in assay [5], -5.55% [at 13.6 µM] in [6] and 1.44% [at 19 µM] in [15]. The activity change, negative = inhibition in [14] is -10.6% [at 19 µM].

Take `C=Cc1ccc(O)c(OC)c1`: the Potency in assay [1] was 48.6 µM (active). The Potency result in [2], in assay [3], in assay [4], in assay [5], in [6] and in assay [7] was “inactive” each time. The Potency result in assay [8], in assay [9], in assay [10], in [11], in assay [13] and in assay [16] was “inactive” throughout. The Potency result in [17], in assay [14] and in [18] was “inactive” in each case.

Regarding `O=C1Cc2cc(CCN3CCN(c4nsc5ccccc45)CC3)c(Cl)cc2N1`, the Potency entry in assay [1], in assay [2], in assay [3], in [4], in assay [5] and in assay [6] was “inactive” each time. Moreover, the Potency entry in [7], in [19], in assay [11], in [13], in [16] and in assay [14] was “inactive” in each case. The Potency entry in assay [20] was “inactive”. For the same molecule, the Potency in assay [12] was 5.16 µM (active).

As for `CN(C)C(=O)NC1(c2ccccc2)CCN(CCC[C@]2(c3ccc(Cl)c(Cl)c3)CCCN(C(=O)c3ccccc3)C2)CC1`, in [1], the activity, positive = activation was 6.8% [at 19 µM]. The activity change in [2] was -0.446% [at 11.8 µM, active compounds read high]. In addition, the activation in assay [3] is 0.0463% [at 15.8 µM]; in assay [4], 0.0814% [at 11.8 µM]; in assay [5] it was 8.31% [at 13.5 µM]; in assay [6], 0.0763% [at 13.6 µM]; in assay [9], -4.21% [at 13.5 µM]; in assay [11], 1.46% [at 15.9 µM]. The results for the activation in assay [13], in assay [15] and in assay [20] were 0.44% [at 15.8 µM], 0.625% [at 19 µM] and -11.2% [at 19 µM], respectively. Moreover, the activity change, negative = cytotoxicity was -5.88% [at 13.5 µM] in assay [7] and -4.37% [at 13.5 µM] in assay [19]. Also, the activity, negative = inhibition in assay [10] is 9.02% [at 12.7 µM]; in assay [12], -18.4% [at 12.6 µM]. The activity change, negative = inhibition in [14] was 9.65% [at 19 µM]; in assay [18], 3.81% [at 18.9 µM].

Turning to `COc1cc(C=C2CCC/C(=C\c3ccc(O)c(OC)c3)C2=O)ccc1O`, the values for the Potency in assay [1], in assay [8] and in assay [10] were 6.68 µM (active), 14.1 µM (active) and 18.3 µM (active), respectively. The Potency result in assay [2], in assay [3], in assay [4], in [5], in [6] and in assay [7] was “inactive” throughout. Moreover, the Potency result in assay [9], in [12], in assay [13], in assay [14], in [15] and in assay [20] was “inactive” each time. Moreover, in assay [18], the Potency result is “inactive”.

For `CCCCCCCC/C=C\CCCCCCCC(=O)N(CCO)CCO`, the Potency entry in assay [1], in assay [2], in assay [3], in [4], in assay [5] and in assay [6] was “inactive” each time. Besides, the Potency result in [7], in assay [19], in [8], in assay [10], in [11] and in [12] was “inactive” throughout. For the same molecule, the Potency entry in assay [13], in assay [16], in assay [17], in [14], in assay [15] and in [20] was “inactive” in each case.

Consider `CSc1ccc(/C=C2/C(C)=C(CC(=O)O)c3cc(F)ccc32)cc1`, for which the Potency result in assay [1], in assay [2], in [3], in [4], in assay [5] and in assay [6] was “inactive” each time. Moreover, the Potency entry in [7], in assay [19], in assay [14], in assay [20] and in assay [18] was “inactive” each time.

Values taken from PubChem BioAssay (Tox21).
